In PubChem BioAssay AID624415 (National Center for Advancing Translational Sciences (NCATS), 2012) one finds activity change, negative = inhibition data, which are given here for 24 compounds.

The whole screen tested about 390,000 compounds, of which about 60 (0.02%) were called active. The list comes from a sample in which actives are over-represented; it also holds similar structures and randomly drawn compounds. Values without a mark were called inactive. Cut-off read from the data, not from the text of the source: active = activity change below about -50%; inconclusive = between about -30% and that limit; inactive = weaker than that.
% is set by controls: 0 for no effect and ±100 for the full control effect.

For this test, the target named is Mucolipin-1 (Homo sapiens) (UniProt Q9GZU1). Briefly: qHTS for Inhibitors of the Human Mucolipin Transient Receptor Potential 1 (TRPML1). Particulars: TRPML1-inducible cells, Ca2+ dye fluorescence, FDSS; hits give low values; inhibition of EC80 agonist-evoked calcium signal. An excerpt: Mutations of human Mucolipin transient receptor potential 1 (TRPML1) cause type IV mucolipidosis (ML4), a devastating neurodegenerative disease in young children. […] Currently, there is no treatment for ML4. […] Under physiological conditions, TRPMLs regulate membrane trafficking by transducing information about PI(3,5)P2 levels into changes in juxtaorganellar Ca2+, thereby triggering membrane fusion/fission events in the late endocytic pathways (endolysosomal trafficking). In addition, TRPML1 mediates release of Fe2+ from late endosomes and lysosomes, which is essential for cellular iron metabolism. Thus, impaired ion (Ca2+ and Fe2+) homeostasis underlies lysosomal dysfunction and ML4 phenotypes. In ML4 cells, the problem is twofold. First, defective Ca2+-dependent membrane trafficking due to TRPML1-deficiency causes accumulation of lipids and other bio-materials in the lysosome. The second strike comes from the lysosomal iron overload (due to impairment of TRPML1's Fe2+ conductivity), which converts the accumulated materials into the nondegradable (resistant to lysosomal degradation) lipofuscin (also called aging pigment) in the lysosome. Lipofuscin accumulation dramatically compromises the functions of lysosomes.
Mucolipin-1 (Homo sapiens), sequence (Q9GZU1 whole entry, looked up, the tested form may be a part): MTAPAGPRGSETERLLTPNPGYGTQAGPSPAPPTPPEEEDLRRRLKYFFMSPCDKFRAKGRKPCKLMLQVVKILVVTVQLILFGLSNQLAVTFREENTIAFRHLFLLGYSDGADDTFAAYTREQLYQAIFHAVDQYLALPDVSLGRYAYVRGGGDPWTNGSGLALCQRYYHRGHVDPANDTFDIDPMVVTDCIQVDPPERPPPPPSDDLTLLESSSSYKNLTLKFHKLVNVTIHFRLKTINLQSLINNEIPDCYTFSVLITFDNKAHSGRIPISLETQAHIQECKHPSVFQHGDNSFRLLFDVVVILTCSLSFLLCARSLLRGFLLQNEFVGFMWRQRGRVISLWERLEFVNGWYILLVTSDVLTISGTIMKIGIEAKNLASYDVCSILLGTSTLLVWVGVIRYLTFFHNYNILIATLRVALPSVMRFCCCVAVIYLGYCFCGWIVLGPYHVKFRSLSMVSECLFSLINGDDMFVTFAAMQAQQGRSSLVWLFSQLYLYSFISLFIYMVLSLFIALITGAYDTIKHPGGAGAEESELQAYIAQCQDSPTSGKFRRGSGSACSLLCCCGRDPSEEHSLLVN
Niemann-Pick type C (NPC) disease is another lysosome storage disease (LSD) with severe neurodegeneration during the childhood. Currently, there is no cure for NPC. […] Thus, TRPML1 is likely to be an essential regulator of lysosome ion homeostasis. We specifically hypothesize that stimulating TRPML1's Fe2+/Ca2+ channel activity in the lysosome using synthetic agonists can alleviate neurodegeneration associated with ML4 or NPC.
To this end, a high throughput screen was developed in a miniaturized format to screen against the Molecular Libraries Small Molecule Repository (MLSMR) to find small molecules that act either as inhibitors or agonist against the TRPML1 channel.
NIH Chemical Genomics Center [NCGC]
NIH Molecular Libraries Probe Centers Network [MLPCN]
Assay Submitter (PI): Haoxing Xu, University of Michigan Ann Arbor
TRPML1-DL cells are dissociated from flasks, counted and, brought up to a density of 500,000 cells per mL of media containing a 1X Tet inducer. Using a Multidrop Combi, 3 uL of this cell solution is dispensed to each well of a 1536 TC treated, black, clear bottom hi base plate for a final cell density of 1,500 cells per well. The assay plates are incubated overnight (approximately 16 hours) at 37 degrees C and 5% CO2. Using a Multidrop Combi, 2 uL of ABD Ca8 no wash dye plus quencher is added to each well. The assay plates incubate at room temperature in the dark for 45-90 minutes. The assay plate is read on the FDSS using the following protocol: 10 second baseline read, 23 nL of compounds and controls are added using 1536 pintool, agonist read for 110 seconds, 1 uL EC80 addition (4 uM final 54-4 diluted in media), antagonist read for 110 seconds.
In general terms: qHTS replaces the single test concentration by a dilution series.
As for `COc1ccccc1-c1cc(C(F)(F)F)nc(S(=O)(=O)CCCC(=O)Nc2cc(C)ccc2O)n1`, the activity change, negative = inhibition was -10.5%. For the compound `COc1ccc(Br)cc1C1C2C=CCC(C)C2C(=O)N1Cc1ccccc1` (centres undefined), the activity change, negative = inhibition was 20.3%.

As for `CCOC(=O)CSC1=Nc2ccccc2C2=NC(CCC(=O)NCc3ccc(F)cc3)C(=O)N12` (centres undefined), the activity change, negative = inhibition was -10.5%.

On to `CCN(Cc1ccccc1)S(=O)(=O)c1ccc2c(c1)CCCN2C(C)=O`, for which the activity change, negative = inhibition is -2.82%. With `Cn1c(C(=O)N2CCC(C(=O)N3CCN(c4ccccc4)CC3)CC2)cc2sccc21` the figure was -0.29%; with `CCOc1ccc(C2C(=O)N(C3CCCCC3)CC(=O)N2CCC2=CCCCC2)cc1OC` (centres undefined), -3.98%. To `COC(=O)CCc1ccccc1S(=O)(=O)N(CCC(=O)OC)Cc1ccccc1` belongs -2.45%; to `COc1ccc(-c2c3c(=O)n(C)c(=O)n(C)c3c3c(C)nc4ccccc4n23)cc1`, -0.184%; to `CCOc1ccc(S(=O)(=O)Nc2ccc3oc4c(c3c2)CC(C)CC4)cc1` (centres undefined), 2.72%. For the compound `Cc1ccccc1CN1CCC(CNC(=O)c2c(C)oc3ncnc(N4CCCCC4)c23)CC1`, the activity change, negative = inhibition is 3.2%. As to `CCOc1ccc(C(=O)c2cn(Cc3ccc(F)cc3)c3ccc(F)cc3c2=O)cc1`, the activity change, negative = inhibition is 34.7%.

As to `Cc1ccccc1C(=O)NCc1nc(-c2ccc(Cl)cc2)no1`, the activity change, negative = inhibition is -1.57%. With `O=C(NCCS(=O)(=O)N1CCN(c2ccc(F)cc2)CC1)c1ccccc1Br` the figure was -27.6%; with `COc1ccc(CC(=O)N2CC(=O)Nc3ccc(Br)cc3C2c2ccc(F)cc2)cc1OC` (centres undefined), 5.98%; with `CCC(=O)N1CCc2cc(Br)cc(S(=O)(=O)CCC(=O)N3CCN(c4ccc(F)cc4)CC3)c21`, -21.4%. Take `CCC(Sc1nnc(-c2ccc(OC)cc2)c(-c2ccc(OC)cc2)n1)C(=O)NC1CCCCC1` (centres undefined): the activity change, negative = inhibition was -8.91%. To `Cc1cc2c(cc3c(SCc4nc(-c5ccccc5)oc4C)nnc(C)n32)o1` belongs 11.7%. Take `Cc1ccc(-c2cnc(C3CC3)o2)cc1S(=O)(=O)Nc1cccc(C)c1C`: the activity change, negative = inhibition is 5.77%.

On to `COC(=O)c1cccc(NS(C)(=O)=O)c1`, for which the activity change, negative = inhibition is -60.5% (active). In the case of `COc1ccc(NC(=O)c2ccc3nc(CCc4ccccc4)oc3c2)c(OC)c1`, the activity change, negative = inhibition is 3.32%.

Regarding `Cc1cc(N2CCOCC2)nc2ccc(NC(=S)N3CCN(Cc4ccccc4)CC3)cc12`, the activity change, negative = inhibition is -15.7%. For the compound `COC(=O)CC1Oc2ccccc2-n2cc(-c3ccccc3)nc21` (centres undefined), the activity change, negative = inhibition was 4.04%. To `Cc1c(C(=O)N2CCCC2)oc2c1-c1nn(CC(=O)NCc3ccc(OC(C)C)cc3)cc1CC2` belongs 30.2%; to `CCC1=Nc2cc(C(=O)NCC(C)c3ccccc3)ccc2Sc2ccc(C)cc21` (centres undefined), 12%.
